Screening results from PubChem.
Pf growth 48h: inhibits P. falciparum growth in the first generation, 48 h. P. falciparum luciferase growth in erythrocytes, 48 h. Potency, µM (top dose mostly 28.7 µM), without a hit: top-dose activity change, negative = inhibition, hits mostly inhibitors. actives 5.9% (n = 310,000). AID 504832; also: potency is read from the fitted curve at half-maximal effect; % is scaled to controls: 0 for no effect and ±100 for the full control effect
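Read-out is firefly luciferase luminescence from an integrated reporter in P. falciparum, so falling signal marks reduced parasite growth. Infected erythrocytes were at 2% hematocrit and 0.1% parasitemia (final) in Albumax-supplemented RPMI 1640.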
Cycloheximide cs: counter-screen hit for Shiga toxin inhibitors, cycloheximide; cell reporter, cycloheximide protein synthesis inhibition counterscreen; max response, %; actives 12% (n = 300,000); AID 2314; in the data active = max response mostly above about 13%, no sharp cut-off; inactive = mostly below about 14%; also: read at 38.3 µM for the half of the compounds with a filed dose; 0% is about no effect
Shiga toxin inh: Shiga toxin inhibition. Vero cells, Shiga toxin protein synthesis inhibition reporter. inhibition, % at 38.7 µM. actives 9.2% (n = 290,000); in the data active = inhibition mostly above about 28%, no sharp cut-off; inactive = mostly below about 43%; also: 0% is about no effect
Pf growth 96h: P. falciparum growth inhibition at 96 hour, primary screen for plastid delayed-death inhibitors | P. falciparum luciferase reporter growth, 96 h | Potency, µM (highest dose often 28.7 µM), for inactives: at the highest dose activity change, negative = inhibition, most hits filed as inhibitors | actives 6.9% (n = 320,000); also: potency is read from the fitted curve at half-maximal effect; % is scaled to controls: 0 for no effect and ±100 for the full control effect
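Plates of compound plus infected erythrocytes (2% hematocrit, 0.05% parasitemia final) incubate 96 hours, 37 C, 5% CO2. Detection reagent added; reduced luminescence from the parasites' luciferase reporter flags inhibition.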
NS1 function inh: inhibitors of influenza NS1 protein function; Potency, µM (highest dose often 46.1 µM), for inactives: top-dose activity, positive = more growth; actives 0.4% (n = 270,000); calls by dose curve; also: potency is read from the fitted curve at half-maximal effect; actives are rising curves; nearly all actives have a fitted effect of over 50% in size
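Growth recovery, yeast-based: influenza A NS1 expressed in S. cerevisiae causes slow growth, and suppressors are detected by OD600. The parent strain without NS1 is used as positive control.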
The depositor's hits bear a star; ? = inconclusive; nt = no result shown; + = active, no number; [ ] = another dose, or the depositor's remark. A selection: hits, their analogues and other compounds. The true share with any hit is near 21%. Unless noted, calls follow the shape of the dose curve; as a rule, active = well fitted inhibition curve with a large enough effect; inconclusive = small, poorly fitted or top-dose-only effect, or another doubt; inactive = no such curve, though single readings can be large or run the other way.

SMILES	Pf growth 48h	Cycloheximide cs	Shiga toxin inh	Pf growth 96h	NS1 function inh
CCN(CC)c1ccc(NC(=O)c2c(C)noc2C)cc1	17%	14	19	19%	-9%
CN(N)C(=S)Nc1ccc(Cl)cc1	6%	9	15	-2%	nt
O=C1NC2=C(C(=O)CCC2)C(c2ccc([N+](=O)[O-])cc2)N1 (configuration not stated)	-5%	-7	-3	0%	-6%
CCOc1cc(N2CCOCC2)c(OCC)cc1NC(=O)CSc1nccc(C)n1	?	2	23	?	nt
Cn1ccnc1SCC(=O)Nc1ccc2c(c1)COC2=O	10%	14	52*	nt	2%
O=C(CSc1ncn[nH]1)NNC(=O)c1ccccc1	-12%	nt	nt	-26%	nt
Cc1ccccc1-c1nnc(SCCC(=O)N2CCOCC2)o1	95%	23*	70*	?	nt
COc1ccc(OCc2cc(C(=O)N(C)Cc3cc(C4CC4)n[nH]3)no2)c(Cl)c1	9.3µM*	40*	138*	-21%	-14%
CN(Cc1ccc(Cl)cc1Cl)C(=O)CNC(=O)c1ccc2c(c1)OCO2	10µM*	nt	nt	12µM*	nt
CCC1(C)CC(CCN(Cc2ccco2)C(C)=O)(c2ccccc2)CCO1 (configuration not stated)	?	-1	9	4.1µM*	0%
CCOc1ccc(C(=O)Nc2cccc([N+](=O)[O-])c2)cc1Br	?	20*	16	?	15%
CCOC(=O)c1cc2sccc2n1CC(=O)C(C)(C)C	7%	2	-11	-8%	0%
C#CCOCCOCCOCCNc1nc(N2CCN(C(=O)[C@H](CCCCN)n3cc([C@@H](N)CC(C)C)nn3)CC2)nc(N2CCN(C(=O)[C@H](CCCCN)n3cc([C@@H](N)CC(C)C)nn3)CC2)n1	26%	-1	-10	68%	3%
Cc1cc(Cl)cc(Br)c1OCCCN1C(=O)NC(C)(C)C1=O	nt	8	-3	23%	-70%
COc1ccc(OCC(=O)OC2CCCN(C)C2)cc1 (configuration not stated)	34%	1	17	15%	0%
CC(C)CN=C(NS(=O)(=O)c1ccccc1)C(Cl)(Cl)Cl	2.6µM*	16	13	10µM*	-20%
Cn1c(=O)c2nc(Cl)c(-c3ccccc3)nc2n(C)c1=O	4.1µM*	0	-6	?	-33%
CCOCCCNC(=O)N[C@H](C(=O)OC)C(C)CC (some centres not stated)	?	0	4	?	2%
CCOC(=O)N1CCC(NS(=O)(=O)c2cc3c(cc2Cl)NC(=O)CO3)CC1	?	-3	-7	0.21µM*	6%
CCOC(=O)c1c(C(=O)OCC)c(C)n(Cc2cc(OC)c(OC)c(OC)c2)c1C	?	-1	6	12µM*	-5%
COc1cc(/C=C2/C(=N)N3C(=NC2=O)SN=C3S(C)(=O)=O)ccc1OC(=O)c1ccco1	-2%	32	-2	-6%	-7%
[O-]/C(=C(\C(=S)Nc1ccc(SC(F)F)cc1)[n+]1cccc(CO)c1)c1ccc(Cl)s1	-16%	12	-5	?	nt
O=C(Nc1ccc(Cl)cn1)c1ccc2c(Cl)c3c(nc2c1)CCC3	114%	35*	64*	261%	6%
CC(=O)c1ccc(NS(=O)(=O)c2ccc(C)cc2)cc1	nt	9	1	34%	-2%
Cc1cc2ncn(C(=O)N3CCCCCC3)c2cc1C	53%	19*	+	7.4µM*	3%
SMILES	Pf growth 48h	Cycloheximide cs	Shiga toxin inh	Pf growth 96h	NS1 function inh
Cc1ccc2[nH]c(C(=O)N/N=C/c3ccc([N+](=O)[O-])cc3)c(C)c2c1	13%	-2	16	14%	-1%
CN(C)c1ccc(N=Cc2nc(-c3ccccc3)oc2OC(=O)c2cccc(Br)c2)cc1	320%	40*	+	385%	4%
COc1ccc(-c2ccc(SCC(=O)Nc3nccs3)nn2)cc1OC	-4%	11	-18	17%	nt
Cn1cc(/C=C/C(=O)c2ccccc2)c2ccccc21	-4%	41*	74*	35%	-9%
CCOC(=O)c1ccc(NC(=O)Nc2ccc(OC)c(OC)c2)cc1	?	-1	-4	13%	-27%
COc1cccc2cc(-c3csc(NC(=O)CCC(=O)NCCCN4CCC(C)CC4)n3)c(=O)oc12	-48%	28*	73*	-9%	-4%
CCNC(=O)/C(C#N)=C/c1c(N2CCN(c3ccccc3)CC2)nc2ccccn2c1=O	-13%	29*	44*	-17%	4%
CCOc1cccc2cc(-c3csc(NC(=O)CCC(=O)NCCN4CCCCC4C)n3)c(=O)oc12 (configuration not stated)	401%	40*	76	?	nt
O=[N+]([O-])c1cc(/C=N/OCc2c(Cl)cccc2Cl)ccc1N1CCOCC1	?	19*	15	?	-4%
CCOC(=O)CCn1nnc(N)n1	4%	-3	4	10µM*	0%
CC(C)(c1ccccc1)c1ccc(OCC(O)CN2CCCC2)cc1 (configuration not stated)	13µM*	-8	-12	-31%	3%
Cc1nn(C)cc1CN(C)C(=O)c1nn2c(c1Cl)NC(c1cccs1)CC2C(F)(F)F (configuration not stated)	?	-4	-7	2%	-5%
O=C(CCC1CCCN(C(=O)Cn2cnnn2)C1)NCc1ccccc1F (configuration not stated)	58%	0	-7	0%	0%
COc1ccc(C(=O)N2CCC(NC(=O)C(Cc3ccccc3OC)NC(C)=O)CC2)cc1 (configuration not stated)	-18%	-4	10	19%	11%
COc1ccc(N(C(=O)COc2ccccc2OC)S(=O)(=O)c2ccc(C)cc2)cc1	16%	-6	-10	37%	-1%
O=C(CSc1nc2ccccc2c(=O)n1CCCN1CCOCC1)Nc1cccc(S(=O)(=O)N2CCCCCC2)c1	0.52µM*	-4	2	0.52µM*	-2%
O=C(c1ccc(F)cc1Cl)N(c1ccccn1)C1CCCCC1	7%	-1	-15	-3%	nt
CCN1CCN(Cc2ccc(NC(=O)c3ccc(C)c(NC(=O)c4cc(-c5ccc(Br)cc5)n[nH]4)c3)cc2C(F)(F)F)CC1	1µM*	-2	-3	1.9µM*	11%
CCOC(=O)c1cc(-c2ccc(/C=C3/C(=O)NC(=O)C(C#N)=C3C)o2)ccc1Cl	17%	6	22	38%	19%
CCN(CC)S(=O)(=O)c1ccc2oc(C(=O)NC3CC3)c(C)c2c1	-28%	-4	45	?	11%
CCOC(=O)Cc1csc(NC(=O)c2ccc(Br)o2)n1	nt	38*	36*	?	-55%
CCCS(=O)(=O)N1CCCC(C(=O)NCCCN2CCN(c3ccc(F)cc3)CC2)C1 (configuration not stated)	-12%	11	-7	0%	-1%
COc1cccc(NC(=O)C2CCC2)c1	-14%	nt	nt	14%	nt
CC(=O)c1ccc(OCc2cc(C(=O)N(C)Cc3ccccn3)no2)cc1	7%	62*	52*	10µM*	0%
CN(Cc1nc(Cc2cccc(C(F)(F)F)c2)no1)C1CC(C)(C)NC(C)(C)C1	-18%	1	-14	?	-1%
